Only some compounds are listed: those with a hit (about 9% of all), similar ones and a draw of the others.
ALDH1A1 inh – qHTS Assay for Inhibitors of Aldehyde Dehydrogenase 1 (ALDH1A1); Purified ALDH1A1, NADH fluorescence, propionaldehyde substrate; Potency, µM (titrated, usually from 75.3 µM), actives largely listed as inhibitors; Aldehyde dehydrogenase 1A1 (Homo sapiens), P00352; 220,000 tested, 7.3% active
HPGD inh – qHTS Assay for Inhibitors of HPGD (15-Hydroxyprostaglandin Dehydrogenase); 15-hydroxyprostaglandin dehydrogenase [NAD(+)] (Homo sapiens), P15428; purified HPGD, NADH fluorescence kinetic, PGE2 substrate; Potency, µM, most hits filed as inhibitors; 150,000 tested, 4.3% active
Target sequence (P15428 whole entry, looked up): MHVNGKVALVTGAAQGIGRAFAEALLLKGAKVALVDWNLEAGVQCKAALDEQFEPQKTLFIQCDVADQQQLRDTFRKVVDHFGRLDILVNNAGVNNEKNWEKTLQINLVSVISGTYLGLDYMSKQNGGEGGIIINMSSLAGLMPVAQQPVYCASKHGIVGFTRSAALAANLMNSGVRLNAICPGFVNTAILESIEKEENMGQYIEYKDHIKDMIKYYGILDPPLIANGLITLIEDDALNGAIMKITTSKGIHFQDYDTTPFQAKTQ
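NADH formation kinetics: reaction with 30 uM PGE2 and 1 mM NAD+ (final), 20 nM enzyme, Tris-HCl pH 8 with Tween 20, after 15 min compound preincubation at room temperature. Fluorescence change, last versus first of five reads.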
IMPase inh – qHTS Assay for Identifying the Cell-Membrane Permeable IMPase Inhibitors; inhibition (IP1 accumulation), % at 46.1 µM; CHO-M1 cells, IP1 accumulation, HTRF TR-FRET ratio; Inositol monophosphatase 1 (Rattus norvegicus), P97697; 120,000 tested, under 10 active; active = well fitted curve in the direction sought with a large enough effect in the signal ratio, not every such curve was filed as active; inconclusive = small, poorly fitted or top-dose-only effect, or a change in a side signal; inactive = no such curve, though single readings can be large or run the other way; the % refers to the signal ratio;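 also: cells stimulated with carbachol in lithium chloride buffer; higher means more IMPase inhibition seen as more IP1 and lower FRET ratio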
Target sequence (P97697 whole entry, looked up): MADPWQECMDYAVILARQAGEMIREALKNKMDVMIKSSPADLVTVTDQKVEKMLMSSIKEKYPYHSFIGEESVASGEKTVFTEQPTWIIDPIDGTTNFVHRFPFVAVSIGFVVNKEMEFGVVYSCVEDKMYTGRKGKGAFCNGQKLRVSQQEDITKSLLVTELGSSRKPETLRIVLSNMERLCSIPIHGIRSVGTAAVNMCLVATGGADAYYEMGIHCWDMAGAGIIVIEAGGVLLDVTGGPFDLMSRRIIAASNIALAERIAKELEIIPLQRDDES
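Seeded CHO-M1 cells were dosed with compound at up to 46 uM, stimulated with carbachol for 30 min, then lysed in IP-One detection reagents. Higher IP1 lowers the TR-FRET signal.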
Large screens that a line does not name were inactive. Unless noted, calls follow the shape of the dose curve; as a rule, active = well fitted inhibition curve with a large enough effect (not every such curve was filed as active); inconclusive = small, poorly fitted or top-dose-only effect, or another doubt; inactive = no such curve, though single readings can be large or run the other way.

CC(=O)Nc1ccc(Br)cc1C(=O)C(=O)O	ALDH1A1 inh inconclusive
CCc1c(C)sc(NC(=O)c2cc(-c3ccco3)on2)c1C#N	ALDH1A1 inh 28µM, HPGD inh inconclusive
COc1ccc(-n2nnnc2-c2cnc(N3CCCC3)nc2C(F)(F)F)cc1	none
CC(=O)N/C(=C\c1ccc(F)cc1)C(=O)NC(Cc1c[nH]c2ccccc12)C(=O)O (stereo unspecified)	none
S=C(NCCc1ccccc1)Nc1ccc(Cl)cc1	none (no result: IMPase inh)
CC(Cl)C(=O)NN=C(c1ccccc1)c1ccccc1 (stereo unspecified)	ALDH1A1 inh 1µM (no result: HPGD inh, IMPase inh)
N#CC1=C(N)NC(SCC(=O)c2ccc(Br)cc2)=C(C#N)C12CCCCC2	ALDH1A1 inh 13µM (no result: IMPase inh)
CNC(=O)c1ccc(NC(=O)COc2ccc(-c3nn(C)c(=O)c4ccccc34)cc2)cc1	none (no result: ALDH1A1 inh, HPGD inh)
O=C(NC(=S)Nc1ccccc1N1CCOCC1)c1cccs1	ALDH1A1 inh 40µM (no result: IMPase inh)
Cc1nn(-c2ccccc2)c(N)c1-c1ccccc1	none (no result: HPGD inh, IMPase inh)
CC(=O)Cc1nsc(Nc2ccc3c(c2)OCCO3)n1	ALDH1A1 inh 3.16µM, HPGD inh 20µM
CC1=NN(C(N)=S)C(=O)C1N=Nc1ccc(C)cc1C (stereo unspecified)	ALDH1A1 inh 10µM
CC(C)C[C@@H](CC(=O)N[C@H](CC(=O)N[C@@H]1CCCC[C@H]1C(=O)N[C@H](CC(=O)N[C@@H](CCC(=O)O)CC(=O)O)Cc1ccccc1)C(C)C)NC(=O)[C@@H]1CCCC[C@H]1N	none (no result: IMPase inh)
COc1ccccc1C(=O)NCC1CCN(c2ccc(S(=O)(=O)N3CCOCC3)cc2)CC1	HPGD inh inconclusive
Cc1ccc(C)c(N/C(N)=N/c2nc(C)cc(C)n2)c1	none
Cc1nc2c(C)cccc2cc1C(=O)N/N=C/c1ccc(C(=O)O)cc1	none (no result: HPGD inh, IMPase inh)
CCc1ccccc1-n1c(SCC(=O)Nc2ccc3c(c2)OCCO3)nc2[nH]ncc2c1=O	IMPase inh inconclusive
O=C(Nc1ncc2c(n1)CC(c1ccccc1)CC2=O)c1ccco1 (stereo unspecified)	ALDH1A1 inh inconclusive (no result: IMPase inh)
C[C@H](CCC(=O)O)[C@H]1CC[C@@H]2[C@@H]3CC[C@H]4C[C@@H](O)CC[C@@]4(C)[C@@H]3C[C@H](O)[C@@]21C	none (no result: IMPase inh)
CCSc1nnc2c(n1)OC(c1cc(OC)c(OC)c(OC)c1)Nc1ccccc1-2 (stereo unspecified)	none (no result: ALDH1A1 inh, HPGD inh)
CCN(CC)c1ccc(/C=N/NC(=O)c2ccc([N+](=O)[O-])cc2)cc1	ALDH1A1 inh 28µM (no result: HPGD inh, IMPase inh)
Cc1nn(-c2ccccc2)c(N)c1N=Nc1ccccc1	ALDH1A1 inh inconclusive, HPGD inh 20µM (no result: IMPase inh)
CCc1ccc(C2CC(=O)NC(SCC(=O)OC(C)C)=C2C#N)cc1 (stereo unspecified)	none
NS(=O)(=O)c1ccc(NC=C2C(=O)OC3(CCCCC3)OC2=O)cc1	ALDH1A1 inh 1.9µM, HPGD inh 35µM, IMPase inh inconclusive
Oc1c(Cl)cc(Cl)cc1CNc1ccc(Br)cn1	HPGD inh inconclusive
CSC(=NC#N)N1CCN(c2ccccc2)CC1	none
COc1cccc(OC)c1C(=O)N1CCN(Cc2ccncc2)CC1	ALDH1A1 inh 14µM
CCN(CC)S(=O)(=O)c1ccc(N2CCOCC2)c(NC(=O)COc2ccccc2C#N)c1	ALDH1A1 inh 13µM (no result: HPGD inh, IMPase inh)
CN(C)c1ccc(/C=N/NC(=O)c2ccc3nc[nH]c3c2)cc1	ALDH1A1 inh 17.8µM (no result: HPGD inh, IMPase inh)
O=C(/C=C/c1cccc(Br)c1)NCC1CCCCC1	ALDH1A1 inh 11.2µM
O=C(Cc1ccccc1)NC1CCN(S(=O)(=O)c2cccc(F)c2)CC1	none
O=C(CSCc1nc2c(nnn2Cc2ccc(F)cc2)c(=O)[nH]1)Nc1c(Cl)cc(Cl)cc1Cl	none (no result: HPGD inh, IMPase inh)
Cc1ccc(O)c(-c2cc(C(=O)Nc3ccc(S(=O)(=O)N4CC(C)OC(C)C4)cc3)[nH]n2)c1 (stereo unspecified)	HPGD inh 13µM
O=C(O)CC(SCC(=O)Nc1ccc(S(=O)(=O)N2CCCC2)cc1)C(=O)O (stereo unspecified)	ALDH1A1 inh 8.9µM (no result: HPGD inh, IMPase inh)
Cc1cc(/C=C2/SC(=O)NC2=O)c(C)n1-c1ccc(N2CCOCC2)cc1	HPGD inh 8.9µM (no result: IMPase inh)
O=C(Nc1ccccc1F)Nc1ccccc1Br	none (no result: HPGD inh, IMPase inh)
COc1ccc2c(c1)-c1nc(NC(=O)c3cc(OC)c(OC)c(OC)c3)sc1CC2	none (no result: ALDH1A1 inh, HPGD inh)
CCCCn1c(SC(C)C(=O)c2ccc(OC)cc2)nc2cc(S(N)(=O)=O)ccc21 (stereo unspecified)	none
CCN(CC)S(=O)(=O)c1ccc(N2CCCCC2)c(C(=O)Nc2ccccc2N2CCOCC2)c1	none
O=C(COC(=O)c1cccc(C(F)(F)F)c1)NCc1ccccc1	none (no result: IMPase inh)
Brc1[nH]nc2ccccc12	none
COc1ccc(CCNC(=O)CSc2nnc(C(C)N(C)C)n2Cc2ccccc2)cc1OC (stereo unspecified)	none (no result: HPGD inh, IMPase inh)
O=C(Oc1cccc(OC(=O)N2CCCCC2)c1)N1CCCCC1	none (no result: HPGD inh, IMPase inh)
C/C=C/C=C/C=O	ALDH1A1 inh 25µM (no result: IMPase inh)
CCNC(=S)N1CCc2cc(OC)c(OC)cc2C1COc1ccccc1OC (stereo unspecified)	none (no result: HPGD inh, IMPase inh)
Cc1noc(C)c1CSc1nnc2sc3ccccc3n12	none
Cc1cccc(OCC(=O)NC(=S)Nc2ccc(S(=O)(=O)NC3CCCCC3)cc2)c1	ALDH1A1 inh 15.8µM, HPGD inh inconclusive
CCOC(=O)c1ccc(NC(=O)C(=O)NCc2ccco2)cc1	none (no result: HPGD inh)
O=C(O)c1ccccc1SC1CC(=O)N(c2ccccc2)C1=O (stereo unspecified)	ALDH1A1 inh 2.5µM (no result: IMPase inh)
O=[N+]([O-])c1ccc(/C=N/n2c(-c3cccnc3)n[nH]c2=S)cc1	ALDH1A1 inh 2.82µM (no result: HPGD inh)
Cc1sc(NC(=O)CSc2nnc(CCNC(=O)c3cccs3)n2C)nc1-c1ccccc1	none
O=C(Cn1nc(C(F)F)cc1C(F)F)NNC(=S)Nc1ccc([N+](=O)[O-])cc1	ALDH1A1 inh 18µM (no result: HPGD inh, IMPase inh)
O=[N+]([O-])c1cccc(-c2n[nH]c(=S)n2-c2ccc(Br)cc2)c1	none (no result: HPGD inh, IMPase inh)
COc1ccc(Oc2ccc(/C=C/C(=O)c3cccc(OC)c3)cc2[N+](=O)[O-])cc1	none (no result: IMPase inh)
CCN(c1ccccc1)S(=O)(=O)c1cc(C(=O)Nc2ccc(Br)cc2)ccc1F	ALDH1A1 inh 28.2µM, HPGD inh inconclusive (no result: IMPase inh)
CCN1CCc2c(sc(NC(=O)c3ccc(S(=O)(=O)N4CCOCC4)cc3)c2C(=O)OC)C1	none
COc1ccc2cnnc(SCC(=O)Nc3ccccc3)c2c1OC	ALDH1A1 inh inconclusive, HPGD inh 25µM (no result: IMPase inh)
O=C(CSc1nnc2ccc(-c3cccnc3)nn12)Nc1ccc(F)cc1F	none (no result: HPGD inh, IMPase inh)
COc1ccc(N(C(C)C(=O)N2CCC(Cc3ccccc3)CC2)S(C)(=O)=O)cc1 (stereo unspecified)	none (no result: HPGD inh, IMPase inh)
CCCCC[C@H](O)/C=C/[C@H]1C=CC(=O)[C@@H]1CCCCCCC(=O)O	none (no result: IMPase inh)
Cc1ccc(S(=O)(=O)Nc2cc3c(C(=O)OCc4ccccc4)c(C)oc3c3ccccc23)cc1	none (no result: ALDH1A1 inh, HPGD inh)

Compound activity from PubChem BioAssay.
